Screens deposited in PubChem BioAssay by Broad Institute.
aSyn UTR act = Activators via SNCA 5'UTR binding, MLPCN; activity score, % (tested at 7.5 µM), hits read low; AID 1814; alpha-synuclein 5'UTR reporter, activators screen; hit rate 7.1% among 300,000; in the data active = activity score below about -60%
The depositor's hits bear a star. These entries were drawn from the full list.

SMILES	aSyn UTR act
NC(=O)c1sc2nc3c(c(-c4ccc(Cl)cc4)c2c1N)CCCC3	66
CC(/C=C/c1ccc(OCc2ccccc2)cc1)=N\O	-133*
Cc1cc(NC(=O)c2noc3c2CCCCC3)no1	-168*
CCc1ccc(/C=N/NC(=O)c2cc(-c3ccncc3)nc3ccccc23)s1	83
Cc1ccc(-c2nc(C)c(C(=O)O)s2)cc1	-208*
Cc1nn2c3c(cnc2c1-c1ccccc1)C(=O)CCC3	-90*
O=C(c1ccccn1)c1cc2ccccc2n1S(=O)(=O)c1ccccc1	-91*
Cc1ccc(C(=O)Nc2ccc3nc(C)sc3c2)s1	-206*
CN1CCN(/N=C/c2ccc(OCc3ccccc3)cc2)CC1	-73*
CCOc1ccc(-c2cn3ccccc3n2)cc1[N+](=O)[O-]	-160*
CCOc1ccc(NC(=O)C(=S)NC2CCCCC2)cc1	-192*
CC/C(C)=N/Nc1nc(-c2cc3cccc(OC)c3oc2=O)cs1	-108*
O=C(Nc1ccc(Cl)cc1C(F)(F)F)c1ccc(Cl)cc1	-104*
COC(=O)Cn1c(=NC(=O)c2ccc([N+](=O)[O-])s2)sc2cc(Br)ccc21	-68*
O=C(Nc1ccc(Cl)c(Cl)c1)OCc1cncs1	-97*
Brc1ccc(-c2nnc(-c3cccc(Br)c3)o2)cc1	-127*
COc1ccc2c(c1)CCc1c(C(=O)N(C)c3ccccc3)noc1-2	-132*
Oc1ccccc1N1CCN(c2ccc3ccccc3n2)CC1	-138*
CCOC(=O)c1ccc(Nc2nc(N)c3cc(OC)c(OC)cc3n2)cc1	-104*
Cc1ccc(S(=O)(=O)CCSc2n[nH]c(=O)n2-c2ccc3c(c2)OCCO3)cc1	-72*
COc1cccc(C(=O)N/N=C/C(Br)=C/c2ccccc2)c1	-135*
O=C(Nc1cnc2ccccc2c1)N1CCCCC1	-74*
CN(C)CCCNc1cc(-c2ccccc2)nc2cc(-c3cccc(F)c3)nn12	-62*
Cc1ccc(NC(=O)c2cc(-c3cccc(O)c3)on2)cc1C	-115*
O=C(NC1CCCCCC1)C(=S)NCc1ccccc1	-86*
SMILES	aSyn UTR act
Cc1ccc(/C=N/NC(=O)c2ccc3ccccc3c2)s1	-132*
Nc1ccc(-c2nc3ncccc3o2)c(Cl)c1	-104*
COc1ccccc1CCC(=O)Nc1nc2ccccc2[nH]1	-223*
Cn1ccsc1=NC(=O)c1cccc(C#N)c1	-86*
FC(F)(F)c1nnc2c(Sc3ccccc3)nc3ccccc3n12	-103*
O=C(/C=C\c1ccco1)NC(=S)Nc1ccccc1O	-74*
CCc1nc2ccc(C(=O)O)cc2nc1CC	-63*
CCOCc1nnc(NC(=O)c2cccc(OC)c2)s1	-96*
CC(C)C[C@H]1CN=C(Nc2ccccc2)N1CCCC1CCCCC1	-69*
O=C(c1cc(-c2ccccc2)on1)N1CCCc2ccccc21	-100*
COC(=O)c1sc(NC(=S)NC(=O)c2ccccc2C)nc1C	-93*
O=C(c1cccc(-c2nnc(-c3ccccc3)o2)c1)N1CCCCC1	-76*
CC1CCCCN1C(=O)C1CC(c2ccc(F)cc2)=NO1 (stereo not drawn)	-89*
COc1cc(/C=N/O)ccc1OCc1ccc(C(=O)O)cc1	116
COc1cc(C=O)ccc1OCCOc1ccccc1[N+](=O)[O-]	-103*
CCn1ccnc1CN(C)C(=O)c1cc(COc2ccccc2SC)on1	-101*
COC(=O)c1sccc1-c1ccc(C(=O)Nc2cccnc2)o1	-76*
CC(=O)NCCOc1ccc2oc3ccccc3c2c1	-133*
O=C(CCc1nnc(-c2ccsc2)o1)N1CCc2c(Cl)cccc2C1	-65*
C=CCn1c(C)csc1=Nc1ccc(C(C)=O)cc1	-99*
Cn1nccc1C(=O)Nc1sc2c(c1C(N)=O)CCCC2	-126*
O=S(=O)(Nc1cccc(-c2ccc(N3CCCCCC3)nn2)c1)c1ccccc1F	-128*
O=C(CSc1ccc(-c2ccccc2)nn1)Nc1ccc2c(c1)OCCO2	-148*
COc1ccc2cc(/C(C)=N/NC(=O)C3CC3)ccc2c1	-135*
N#Cc1c(N)nc2c(c1N)CC(COc1ccccc1)O2 (stereo not drawn)	-130*
SMILES	aSyn UTR act
Cc1cccc(NCc2ccc(O)c3ncccc23)c1C	56
COc1cccc(NC(=O)COc2ccccc2)c1	-144*
Cc1nc(/N=C(\N)Nc2ccccc2)nc2ccccc12	-133*
Cc1cc(C(=O)CSc2n[nH]c(N)n2)c(C)n1-c1ccccc1	-111*
Nc1ccc(NC(=O)c2cccc(C(=O)Nc3ccc(N)cc3Cl)c2)c(Cl)c1	-85*
CC1CCN(C(C(=O)NC2CCCCC2)c2cc3c(cc2[N+](=O)[O-])OCO3)CC1 (stereo not drawn)	-102*
CCOC(=O)c1[nH]c(C)c(C(=O)Nc2ccc(C)c(Cl)c2)c1C	-92*
COc1ncnc2c1cnn2-c1ccccc1	-67*
